# Test results as given in PubChem BioAssay AID624273 (Broad Institute, 2012).
# Out of some 1,000 compounds screened, about 230 (23%) were called active. Another 1% or so got no clear call; they are omitted. Some of the results follow. Results with a measured potency or affinity are listed apart. Unmarked numbers belong to inactive results. How the calls were made is not given here.
# Target: Long-chain-fatty-acid--AMP ligase FadD28 (Mycobacterium tuberculosis (strain ATCC 25618 / H37Rv)) (UniProt P9WQ59)
# Sequence (P9WQ59 whole entry, looked up): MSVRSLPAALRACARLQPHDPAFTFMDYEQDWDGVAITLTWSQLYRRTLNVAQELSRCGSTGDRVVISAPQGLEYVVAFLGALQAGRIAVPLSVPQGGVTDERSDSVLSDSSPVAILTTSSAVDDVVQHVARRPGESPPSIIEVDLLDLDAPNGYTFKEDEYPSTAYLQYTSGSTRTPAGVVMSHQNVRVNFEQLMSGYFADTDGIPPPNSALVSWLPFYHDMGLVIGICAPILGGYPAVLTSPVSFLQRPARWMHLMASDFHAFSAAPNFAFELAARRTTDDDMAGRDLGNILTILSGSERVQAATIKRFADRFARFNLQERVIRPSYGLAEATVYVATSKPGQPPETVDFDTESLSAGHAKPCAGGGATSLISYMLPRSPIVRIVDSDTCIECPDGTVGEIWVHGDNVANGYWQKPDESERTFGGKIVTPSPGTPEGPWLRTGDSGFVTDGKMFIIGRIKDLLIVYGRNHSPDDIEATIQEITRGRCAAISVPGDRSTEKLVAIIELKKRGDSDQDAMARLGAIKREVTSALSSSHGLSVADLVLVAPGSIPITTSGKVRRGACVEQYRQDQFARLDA
# Experiment: inhibitors of FadD28 bisubstrate probe binding, dose response, biochemical, fluorescence polarization, cherry-pick (AID 624273)
# Details: series mostly up to 50 µM; activity change, negative = inhibition: at the top concentration
row,Compound,"activity change, negative = inhibition [%]"
1,Cc1ccc(S(=O)(=O)N(C)C)cc1NC(=O)CSc1nnnn1-c1ccc(O)cc1,-14.5
2,CC1(C)Cc2nc3oc4c(NCc5ccccc5)ncnc4c3cc2CO1,-2.72
3,CCN=c1scc(C)n1/N=C/c1cc(Br)c(O)c(Br)c1,-4.09
4,O=C(CSc1ncn[nH]1)Nc1ccc(S(=O)(=O)Nc2ncccn2)cc1,-3.33
5,O=C(CSc1ccc(Br)c2cccc(Cl)c12)Nc1ccc(S(=O)(=O)Nc2nccs2)cc1,-15.1
6,COc1ccccc1[C@@H]1C(c2cccc(C)c2)=NN(c2ccccc2)[C@H]1C(=O)N1CCOC1=O,0.248
7,COc1ccccc1COC(=O)c1cccc(S(=O)(=O)N2CCCC2)c1,-0.209
8,O=c1cc(CN2CCc3ccccc32)c2ccc(O)cc2o1,-8.7
9,O=C(O)Cc1ccc2c(c1)N(S(=O)(=O)c1cccs1)CC(C(=O)O)O2 (stereo not drawn),-14.2
10,OCCN1CCN(c2ncnc3c2ncn3[C@H]2CN(Cc3ccncc3)C[C@@H](CO)O2)CC1,-2.24
11,COc1ccc(CCNC(=O)CN(c2ccc(C)cc2)S(=O)(=O)c2c(C)noc2C)cc1OC,-2.72
12,Nc1ccc2c(c1)[nH]c(=O)c1cc(N)ccc12,-0.111
13,NS(=O)(=O)c1cccc(NS(=O)(=O)c2ccc(/C=C/C(=O)OCC(=O)c3ccccc3)cc2)c1,-0.888
14,COc1ccccc1NS(=O)(=O)c1cccc(NC(=O)Nc2cccc(Cl)c2)c1,-3.21
15,Cc1cc(NS(=O)(=O)c2ccc(NC(=O)Cc3ccccc3)cc2)nc(C)n1,-4.8
16,O=[N+]([O-])c1cc(S(=O)(=O)Nc2cccc(C(F)(F)F)c2)ccc1-n1nnc2ccccc21,-21.8
17,CC(=O)Nc1ccc(S(=O)(=O)NC2=C(N3CCN(c4ccc(F)cc4)CC3)C(=O)c3ccccc3C2=O)cc1,-18.6
18,O=C1C(Cl)=C(NCCN2CCOCC2)C(=O)c2ccccc21,-8.82
19,O=C(NN=C1CCCC1)c1cc(Cl)cc(Cl)c1O,-17.8
20,N#Cc1cc2c(nc1SCc1ccc(Cl)nc1)CCCCC2,-3.38
21,Cc1ccc2oc(C(=O)N3CCCCCC3)c(C)c2c1,0.038

row,Compound,"activity change, negative = inhibition [%]"
1,O=C(CSc1ccccn1)N1CCN(S(=O)(=O)c2ccc(Cl)cc2)CC1,-7.31
2,Cc1ccnc(NC(=O)CCC(=O)N(CC(=O)NCC2CCCO2)Cc2ccc(F)cc2)c1 (stereo not drawn),-1.94
3,Cc1cc[n+](CC(=O)c2cc3ccccc3oc2=O)cc1,-3.16
4,O=C1NC(=O)N(Cc2ccc(F)cc2)C(=O)/C1=C\c1ccoc1,-9.04
5,COc1ccc(C(=O)N/N=C2\SCC(=O)N2Cc2ccc3c(c2)OCO3)c(OC)c1,-23.6
6,CCNC(=S)N1CCN(CC(=O)Nc2ccc(Br)cc2)CC1,15
7,Nc1ccccc1/C=N\N=C/c1ccccc1N,-5.39
8,COc1ccc(CCNC(=O)CCNC(=O)N2CC(=O)Nc3ccccc32)cc1,-1.19
9,CN(C)C1(c2nnnn2-c2ccc(Cl)cc2)CCCCC1,-6.34
10,O=C(c1[nH]c(C(F)(F)F)nc1-c1ccccc1)N1CCN(c2ccccn2)CC1,-6.13
11,N#Cc1c(C#N)c(-c2ccccc2)n(-c2ccc(C(=O)O)cc2)c1N,-2.68
12,CC(=O)Nc1ccc(/C=N\NC(=O)CNS(=O)(=O)c2ccc([N+](=O)[O-])cc2)cc1,-16.2
13,COc1ccc(/C=C/C(=O)N2CC(C)OC(C)C2)cc1OC (stereo not drawn),-2.82
14,COC(=O)CSc1nnc(CNC(=O)c2cc(OC)cc(OC)c2)n1-c1ccc(F)cc1,49.8
15,O=c1[nH]c(=S)[nH]c2c1C(c1ccc(Br)cc1)c1c([nH]c(=S)[nH]c1=O)O2,-8.68
16,O=C(OCC(=O)N1CCCC1)c1cccs1,-3.69
17,O=C1NCCN(C(=O)CCc2nnc(-c3ccsc3)o2)C1c1ccc(F)cc1 (stereo not drawn),-10.6
18,COc1ccc(C2(CNC(=O)c3ccc(OC)c([N+](=O)[O-])c3)CCCCC2)cc1OC,-1.23
19,Cc1ccc(-c2nn(-c3ccccc3)cc2/C=C2\SC(=S)N(CCCCCC(=O)O)C2=O)o1,46.1
20,O=C(O)CCCN1C(=O)/C(=C/c2ccc(-c3nc4ccccc4s3)o2)SC1=S,-4.59
21,CC1(c2ccc(OC(F)F)cc2)NC(=O)N(CC(=O)Nc2ccc3[nH]c(=O)[nH]c3c2)C1=O (stereo not drawn),-3.88

row,Compound,"activity change, negative = inhibition [%]"
1,CC(C)CNC(=O)c1cc(S(=O)(=O)N2CCOCC2)ccc1N1CCCC1,-5.51
2,Cc1ccc(NS(=O)(=O)c2ccc(NC(=O)CN(c3cc([N+](=O)[O-])ccc3C)S(C)(=O)=O)cc2)c(C)c1,-0.627
3,COC(=O)Cc1cc(=O)n(-c2nc3ccccc3s2)[nH]1,-9.29
4,Cc1ccccc1-c1cc2nc(NCc3ccccc3)n(C)c(=O)c2s1,10.3
5,O=C(/C=C/c1ccco1)Nc1sc2c(c1C(=O)O)CCC2,0.459
6,CC(=O)Nc1ccc(NC(=O)CSc2nc3nc(C)cc(C)c3c(=O)[nH]2)cc1,-2.41
7,COc1ccc(-n2nnnc2SCC(=O)c2ccc(O)c(O)c2)cc1,-12.5
8,CCC(=O)Nc1cccc(-n2nnnc2SCC(=O)c2ccc(C)c(C)c2)c1,-13
9,CCOc1ccccc1NC(=O)CN(C)S(=O)(=O)c1cnc[nH]1,-5.79
10,Cc1cc(SCNC(=O)c2ccccc2)nc(C(C)C)n1,-7.43
11,COc1ccc(C(C(=O)NC2CCCCC2)N(C(=O)c2sc(C)nc2C)c2ccc(OC)cc2)cc1 (stereo not drawn),9.21
12,Cc1c(Cc2ccc3c(c2)OCO3)sc(NC(=O)c2ccc3ccccc3c2)c1C(N)=O,-7.43
13,CCOC(=O)CNC(=O)Cn1cnc2c(cnn2-c2ccc(C)cc2)c1=O,-4.81
14,O=c1c2ccccc2c(-c2ccc(O)cc2)nn1-c1cccc(C(F)(F)F)c1,4.72
15,CC(C)CN(C(=O)c1ccc(-n2cncn2)c([N+](=O)[O-])c1)C1CCS(=O)(=O)C1 (stereo not drawn),-8.25
16,C/C(Cl)=C\Cn1c(O)c(N=O)c2ccccc21,3.06
17,CC(=O)N1CC2(C)CN(C(C)=O)CC(C)(C1)C2=O,-4.73
18,O=C1ON=C(c2cccc([N+](=O)[O-])c2)/C1=C/c1ccc(O)cc1,-19.1
19,O=C(O)CC1S/C(=N/N=C/c2ccc(-c3ccc(Cl)c([N+](=O)[O-])c3)o2)NC1=O (stereo not drawn),-14.3
20,Cc1ccc(-n2cccc2/C=C2/NC(=O)N(CC(=O)Nc3cccc(C)c3)C2=O)cc1,-3.09
21,COCCNC(=O)C1CCC(CNS(=O)(=O)c2ccc3c(c2)CC(C)N3C(=O)C2CC2)CC1 (stereo not drawn),-4.61
